Test results as given in the supplement of paper PMC6555819.

Each sequence was assayed on RARb homodimer (NR concentration 270 nM) (assay: PBM binding z-score (relative to random genomic background probes); higher = stronger binding; sequences stand for … in GC…GCGATTGACAGCGTAGAATGAAGG).
Outline: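 Random background probes are the reference for binding z-scores. These scores derive from regression-normalized fluorescence on custom Agilent 4×180K protein-binding microarrays incubated 1 h with ligand-free nuclear receptor dimers. Binding was detected with antibodies against each partner (one per run).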
For CCTCGGAGGACAGAAGGTCAGAACTGTCCGCTTT, the PBM binding z-score was 3.17. For CCTTACGGGTCAAGGTTATAGCGCGGGTGGTACG, the PBM binding z-score was 3.48. Work on CCGACTGGGGCAGAAAGGTTTCCATACCATCCGG yielded a PBM binding z-score of 0.129. TTACCAAGGTGAAAGGTTGTTGATGCACGCCTTG was tested, and the PBM binding z-score was 0.999. GCAGACAGGTAAAACGCAGGTAACTCAGGGTGGC showed a PBM binding z-score of 0.258. Sequence AGTCAAAGTTCATGACGAGGTAACGTAAAGCACG has a PBM binding z-score of 3.83. For ATATGTAGGTTAATGGTCATTCAGGTTGGTTCGC, the PBM binding z-score was 1.75. ACTATTAGTTGAGACAAGGGCAACCGATAGGTTG showed a PBM binding z-score of 1.01. For CCGACTGGGGCATAAAGTTACCATAAGCCAGCCC, the PBM binding z-score was -0.229. Work on CGTCCACGGTCATAGGAGGTCAGTGAAGACAGAT yielded a PBM binding z-score of 3.91. Work on TAGCCTTGGTCATGGGCCAGTATACCACGCGAAC yielded a PBM binding z-score of 0.441. In the case of TCTGCTAGGTCAACGATGATCAGCTAATCTGCTA, the PBM binding z-score is reported as 2.72. CCAGACAGGTGAAAGGTACCTCAGTCTGGTACGC gave a PBM binding z-score of 0.251. Sequence ATATGTAGGTTATCGGGTTATTCAGTTTGCGCAT has a PBM binding z-score of 1.48. Sequence TCTTGTAGATCAAAGGATAAGAAAGCCGAAGCCT has a PBM binding z-score of -1.11. TCTTGTAGATCAGCAGGTTAAGGAAGCTGGCCAA gave a PBM binding z-score of 0.142. GTGACTGGGGCAAAGCAGGTTACCATAAGGTTGG was tested, and the PBM binding z-score was 1.55. With ACAGACAGGTCAGTGAAGGTAACTCAGCTGGACG the PBM binding z-score was 2.48. For ACTATTAGTTGACTTAGGGAAACCGATACGACGC, the PBM binding z-score was -0.158. CCGTACGGGTCACGAGGTTATAGCACGACGAGCG showed a PBM binding z-score of 4.11. TCAAGTTGGTCACGGAGGTCACACACGACGGGTA showed a PBM binding z-score of 4.54. CCAGACGGGTGAAAGGTAACTCAGTCTGGTACGC was tested, and the PBM binding z-score was 0.112. CGTCCAAGGTCATAGAAGGTCAGTGAAGACAGAT was tested, and the PBM binding z-score was 5.56. In the case of CCTACTGGGCCATTCAGAGGTCATTGACCATATG, the PBM binding z-score is reported as 4.16. Work on ACTGACAGGTGAGTGAAGGTAACTCAGCTGGACG yielded a PBM binding z-score of 0.153. For ATACCAAGGTGGTCGTGAGGTCGTTGATACTAAC, the PBM binding z-score was 1.63. Work on AGTACGAGGGCACGCTGAGTTGATAGCAGAGTAG yielded a PBM binding z-score of 1.41. Sequence TCGAGTAGGTTACCACTGGGGCATTCAGCTTTCT has a PBM binding z-score of 0.339. Work on AGTACAGGGTCACTAGGCCAGAGTAGGTACGAAT yielded a PBM binding z-score of 3.49. Work on CCTCGGAGGACAGTAGGTCAGAGCTGTCCGCTTT yielded a PBM binding z-score of 2.39. Work on AATACAGGGTCACTAGGCCGGAGTAGGTACGAAT yielded a PBM binding z-score of 3.18. TCTGCTAGGTCAGCTGGTCAGCTAACGAGCTGCC showed a PBM binding z-score of 2.62. GCTAGCAGGCCATCTGGGTCACTCAATGACGGGC was tested, and the PBM binding z-score was 1.99. With TGAATGAGGTTAAAAATCAGGGAACGTGGCGTCG the PBM binding z-score was 0.129. In the case of GTACTAAGGTGAATAGGTCGTTGATGAGTAGGCG, the PBM binding z-score is reported as 2.3. TCATATAGGTAATAGAGGTGAAAGTCGGCATCTA was tested, and the PBM binding z-score was 1.33. Work on TCTAGTAGATCAATAGAGGTTAAGAAAGTGCGCT yielded a PBM binding z-score of 1.38. CCTACTGGGCCAAAGGTCATTCATTCCAATGCTC showed a PBM binding z-score of 4.47. AGTCAAAGTTCACTAAGTAACGTAAGATTCAGCT was tested, and the PBM binding z-score was 3.31. With ACTAGCAGACCAAGGGTCACTCAAGATTAGTCCG the PBM binding z-score was 3.58.
